Source: PubChem BioAssay
MITF primary – inhibitors of human MITF; O75030; AlphaScreen MITF homodimerization, bead proximity signal; inhibition, % at 2.6 µM; actives 0.91% (n = 650,000); AID 1259374; in the data active means inhibition above about 50%;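 further: 0% = vehicle wells with protein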
Target sequence (O75030 whole entry, looked up): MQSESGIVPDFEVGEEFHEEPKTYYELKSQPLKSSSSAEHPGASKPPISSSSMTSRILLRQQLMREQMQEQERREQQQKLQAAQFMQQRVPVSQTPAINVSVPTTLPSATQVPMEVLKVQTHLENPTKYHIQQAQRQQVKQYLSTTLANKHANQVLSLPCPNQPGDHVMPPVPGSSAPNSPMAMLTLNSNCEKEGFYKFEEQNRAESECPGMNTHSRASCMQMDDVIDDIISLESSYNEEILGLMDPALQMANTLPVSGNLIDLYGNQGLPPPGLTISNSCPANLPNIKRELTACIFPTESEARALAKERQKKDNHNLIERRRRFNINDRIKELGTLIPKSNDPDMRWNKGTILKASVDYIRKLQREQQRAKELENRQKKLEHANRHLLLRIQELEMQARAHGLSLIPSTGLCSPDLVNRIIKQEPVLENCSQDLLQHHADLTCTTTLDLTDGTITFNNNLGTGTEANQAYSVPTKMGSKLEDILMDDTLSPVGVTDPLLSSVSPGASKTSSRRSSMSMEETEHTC
TEAD-YAP inh – TEAD-YAP interaction inhibition | actives 1.4% (n = 640,000) | HEK-TIYL cells, TEAD-Gal4/YAP UAS-luciferase luminescence | inhibition, % at 9.12 µM | AID 1259422; in the data active means inhibition above about 32%;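 further: 0% = median of test compound wells and 100% = reference inhibitor wells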
GPR151 ag – activates the human receptor GPR151 | activation, % at 11.2 µM | actives 1% (n = 650,000) | Q8TDV0 | AID 1508602 | PathHunter beta-arrestin GPR151 cells, luminescence; in the data active means activation above about 4.9%;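 further: 0% = median of compound wells and 100% = cells with positive control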
FBW7 act – activators of human E3 ligase FBW7; AlphaScreen FBW7–phospho-cyclin E peptide binding, activator screen; normalized activity (activation), % at 26.1 µM; actives 0.13% (n = 650,000); AID 1259310; in the data active means normalized activity above about 1.9%;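 further: purified mutant Fbw7 with reduced substrate affinity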
GPR151 conf act – human GPR151 activation, confirmation screen | shares compounds with GPR151 ag | GPR151 PathHunter beta-arrestin cells, luminescence, 90 min; % of EA-reagent control over plate median | activation, % at 11.2 µM | 6,700 tested, under 10 active;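 active means mean percent activation across replicates above the confirmation screen cutoff of 4.91%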
GPR119 ag – activates human GPR119 in a GPR151 counter-screen; shares compounds with GPR151 ag; GPR119 PathHunter beta-arrestin cells, luminescence, 90 min; 0 = compound-well median, 100 = enzyme-acceptor control; activation, % at 11.2 µM; actives 0.3% (n = 6,700); AID 1508611;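 active means mean percent activation in the counterscreen above 29.09%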;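 further: counterscreen on off-target GPR119 to flag nonselective hits from the GPR151 activator screen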
Numbers without * were called inactive; / = not tested or not shown; ! = not confirmed by another sample. Rows were chosen to be rich in hits. Some 3.4% of all compounds tested hit in one or more screens of this group.

SMILES	MITF primary	TEAD-YAP inh	GPR151 ag	FBW7 act	GPR151 conf act	GPR119 ag
COc1ccc(-c2noc(C(C)c3ccc([N+](=O)[O-])cc3)n2)cc1 (stereo unspecified)	4	-5	5.1*	0	0	1
CCN(CC)c1cc(Nc2ccc(NC(C)=O)cc2)c([N+](=O)[O-])c2nonc12	6	7	2	0	/	/
COc1cccc(-c2nc(-c3ccc([N+](=O)[O-])cc3)no2)c1	0	5	0	0	/	/
O=C(OCC1CCCO1)c1ccccc1C(=O)OCC(F)(F)C(F)F (stereo unspecified)	14	0	-1	0	/	/
O=C1CCCN1CCCNc1nc(N2CCC(N3CCOCC3)CC2)nc2c1ncn2C1CCCCC1	-2	-1	14*	0	0	-6
CN(C)CCCN1C(=O)C(=O)/C(=C(\O)c2ccccc2)C1c1ccncc1 (stereo unspecified)	7	-7	1	0	/	/
COc1ccc(-c2cc(Nc3ccc(Oc4ccccc4)cc3)nc(N)n2)cc1	8	-2	5	0	/	/
COc1ccc(-c2cc3ccc(O)c(CN4CCOCC4)c3oc2=O)cc1	8	-3	-1	0	/	/
O=c1oc2c(CN3CCOCC3)c(O)ccc2cc1-c1ccc(F)cc1	7	-4	14*	1	0	-3
Nc1cccc(-c2cc(Nc3ccc(Oc4ccccc4)cc3)nc(N)n2)c1	7	52*	4.9*	0	1	-7
O=C1CCCN1CCCNc1nc(NCCN2CCOCC2)c2ncn(CCN3CCCC3=O)c2n1	2	-9	6.4*	0	0	-11
OC1(c2cccnc2)CCN(Cc2cccc(F)c2)CC1	7	5	0	0	/	/
CCNc1nc(NCCCN2CCCC2=O)c2ncn(C(C)C)c2n1	4	8	5.4*	0	0	-8
O=C(O)c1cccc2c1/C(=N/O)c1ccccc1-2	12	11	0	0	/	/
CCCn1cnc2sc(C(=O)Nc3ccccc3OC)c(C)c2c1=O	0	-8	11*	0	-1	-12
COc1ccc(O)c(CN(C)CCN(C)C)c1	8	10	7.2*	1	0	-9
CCCN=C(CC)C1=C(O)CC(C)(C)CC1=O	-15	-3	5.4*	0	-1	-3
CCc1ccc(C2=NN(CCC(=O)NCc3ccc4c(c3)OCO4)C(=O)CC2)cc1	2	13	0	0	/	/
COc1ccc(NC(=O)COc2ccc3c(=O)c(-c4ccc(F)cc4)coc3c2)cc1	-6	-5	5.4*	0	1	2
Cc1cc(NC(=O)[C@@H]2C[C@H](c3cccs3)NS(=O)(=O)N2C)n(-c2ccccc2)n1	0	0	0	0	/	/
CC(NC(=O)c1ccc(N(C)S(=O)(=O)c2ccccc2)cc1)c1ccccc1 (stereo unspecified)	-12	-3	1	0	/	/
COc1ccc(/C=N/NC(=O)C(=O)Nc2cccc(Cl)c2)cc1OC	-7	-4	7.4*	0	0	2
NC(=O)c1ccc(-c2ccc3c(-c4ccc(N5CCNCC5)cc4)[nH]nc3n2)cc1	0	-39	5.9*	1	0	3
C=CCN=C(CC)C1=C(O)CC(C)(C)CC1=O	1	-3	-1	0	/	/
CCC(Nc1c([N+](=O)[O-])cc(C(F)(F)F)cc1[N+](=O)[O-])C(=O)O (stereo unspecified)	-4	4	6.0*	0	0	7
SMILES	MITF primary	TEAD-YAP inh	GPR151 ag	FBW7 act	GPR151 conf act	GPR119 ag
CC(C)C[C@H](O)C(=O)N1CCN(c2ccc3[nH]ncc3c2)CC1	8	-8	5.0*	0	0	13
OC1(c2cccc(F)c2)CCN(Cc2ccncc2)CC1	20	-15	6.1*	1	1	17
COc1ccc(O)c(CN2CCCCC2)c1	-4	-9	0	0	/	/
O=C1CCCN1CCCNc1nc(NCCCN2CCCC2=O)c2ncn(CCN3CCCC3=O)c2n1	10	-9	-2	0	/	/
C/C(CC(=O)Nc1ccc2c(c1)OCCO2)=N\NC(=O)C(=O)Nc1ccc(C)cc1	1	-5	7.0*	0	0	5
COc1cc(Nc2nc(NCCN3CCOCC3)c3ncn(CCN4CCCC4=O)c3n2)cc(OC)c1OC	17	0	5.7*	0	2	4
N#Cc1ccccc1OCC(=O)N1CCOCC1	9	5	5.5*	0	0	2
CC(C)n1cnc2c(NCCCN3CCCC3=O)nc(NCCCN3CCCC3=O)nc21	10	-1	3	0	/	/
O=C(CCCOc1ccc(Cl)cc1Cl)NCc1ccco1	-3	4	-1	0	/	/
CCC(C)Nc1c([N+](=O)[O-])cc(C(=O)O)cc1[N+](=O)[O-] (stereo unspecified)	6	3	0	0	/	/
CCCCN(C)S(=O)(=O)c1cc2c(cc1C)N(C(C)=O)CCO2	-3	-2	6.2*	0	1	0
O=C(NC1CCCCC1)c1nn2c(C(F)(F)F)cc(-c3ccccc3)nc2c1Br	0	1	5.0*	0	0	1
CCNC(=O)CNS(=O)(=O)c1ccc(C)cc1	4	2	7.9*	0	0	1
COc1ccccc1NC(=O)NCc1nc(N)n(C(=O)Nc2ccccc2OC)n1	-10	3	5.2*	0	0	5
O=C(O)COc1ccc(N2C(=O)c3ccc(-c4nc5ccccc5c(=O)o4)cc3C2=O)cc1	-2	0	7.2*	0	0	-3
O=C(O)CCC/C=C\C[C@@H]1[C@@H](/C=C/[C@@H](O)COc2cccc(C(F)(F)F)c2)[C@H](O)C[C@@H]1O	-5	/	4	/	/	/
CC(C)=CC[C@@H](O)C1=CC(=O)c2c(O)ccc(O)c2C1=O	75*!	8	10.0*!	0	0	2
COc1ccc(/C=N/NC(=O)CNc2ccc3ccccc3c2)cc1Cl	15	-12	-1	0	/	/
CC(=O)c1ccccc1-c1ccc2c(-c3ccc(N4CCNCC4)cc3)[nH]nc2n1	3	5	1	0	/	/
COc1ccc(-c2noc(CSc3nnc(C)n3-c3ccccc3)n2)cc1OC	-8	-4	-1	0	/	/
CC(O)CNc1nc2ccccc2n1CC(=O)N1CCc2ccccc21 (stereo unspecified)	0	6	10.0*	0	-1	9
COc1ccc(N(CC(=O)NCCC(C)C)C(=O)c2snc(C(N)=O)c2N)c(OC)c1	-2	-9	0	1	/	/
COc1ccc(CCN2C(=O)c3ccc(Oc4ccc([N+](=O)[O-])cc4)cc3C2=O)cc1OC	-20	9	0	0	/	/
CC1(C)Cc2cccc(OCC(=O)NC3=NCCS3)c2O1	-1	-4	5.9*	0	2	1
COCCNC(=O)c1nn(-c2cc(OC)cc(OC)c2)c(=O)c2ccccc12	6	6	0	0	/	/
